# Results as given in PubChem BioAssay (NCI).
# About 83,000 compounds went through this panel and 20% of them were active in at least one assay; those are over-represented in the sample as a whole.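 Plates (96-well) were seeded with cells, treated with compound at one concentration, and incubated for 48 hours before percent growth was determined.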 A number with no mark means an inactive call. Rule for the calls: active = growth percent below 10; inactive = the rest.
# Tested on: SF-268 CNS
# Experiment: NCI-60 one-dose screen, 48 h (100 = growth as untreated, 0 = no growth, -100 = all killed)
# Details: 10 µM unless noted
row,Structure (SMILES),growth
1,C=CCn1c(SCC(=O)c2ccccc2)nnc1-c1c[nH]c2ccccc12,102%
2,Cc1cc(=O)oc2cc(OCCCOc3ccc(/C=C/C(=O)Nc4ccc(Cl)cc4)cc3)ccc12,66.9%
3,O=C(c1ccc(Cl)cc1)C1[C@H](c2ccc(Cl)cc2)[C@@H](c2ccccc2)NC12C(=O)Nc1ccc(Br)cc12 (stereo partly specified),34.3%
4,C[C@@H](Nc1c(C#N)cnc2ccc(-c3cnc(N)nc3)cc12)c1ccccc1,16.5%
5,CCN1C(=S)N(CC)C2C1NN=C1SC(c3ccccc3)=CC(=O)N12 (stereo unspecified),115%
6,CC(C)(O)c1cncc(-c2ccc3ncnc(N4CCc5cc(F)c(Cl)cc54)c3c2)c1,26.1%
7,CC(C)(C)Nc1nc2c(OCCc3ccccc3)cccn2c1-c1ccccc1Cl,22.9%
8,COc1ccc(/C=N/NC(=O)c2[nH]c3ccc(Br)cc3c2-c2ccccc2)s1,39.7%
9,OC1CCN(CCCOc2c3ccccc3nc3c2oc2ccc(Cl)cc23)CC1,22.8%
10,Cc1sc2c(c1C)c(=O)nc1c(-c3nc(-c4ccc(F)cc4)no3)n[nH]n12,103%
11,CC(C)(C)Nc1nc2c(OCCc3ccccc3)cccn2c1-c1cccc(F)c1,18.8%
